# Pf Dd2 inh = qHTS Primary assay for Inhibitors of Plasmodium falciparum Dd2 growth in vitro | actives 4.3% (n = 120,000) | P. falciparum Dd2 growth, SYBR Green, 72 h | Potency, µM (top dose mostly 28.9 µM), inactives show at the top dose activity, negative = inhibition, most hits filed as inhibitors; active = well fitted inhibition curve with a large enough effect;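 also: plate controls were DMSO vehicle for no effect and reference drug for full effect; nearly all actives have a fitted effect of over 65% in size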
#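 Infected erythrocytes (Dd2, 0.3% parasitemia, 2.5% hematocrit final) are added to compound in RPMI-1640/Albumax II medium, grown 72 h at 37C in low oxygen, then lysed with saponin/Triton-X containing SYBR Green and read by fluorescence.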
# An asterisk follows results filed as active; i = inactive; [ ] = another dose, or the depositor's remark. The entries come from a sample that favours hits as a whole. Potency is read from the fitted curve at half-maximal effect.
SMILES,Pf Dd2 inh
O=C(c1cnc2c(c1)N([S+](=O)([O-])c1cccnc1)CCC2)N1CCCC(CO)C1 (stereo unspecified),30.8%[44.1 µM]
Cc1ccc(Cl)cc1NC(=O)Cn1c(=O)n(Cc2ccc(C(=O)NCc3ccc4c(c3)OCO4)cc2)c(=O)c2ccccc21,-17.4%
COc1ccc(NC(=O)CN2C(=O)COc3ccc(C(=O)COc4cccc(F)c4)cc32)cc1,i
Cc1ccn2c(Nc3ccc(C(C)C)cc3)c(-c3cccnc3)nc2c1,11.2µM*
CCOc1ccc(N2CC(c3nc4ccccc4n3CCC3CCCCC3)CC2=O)cc1 (stereo unspecified),11.2µM*
COC1CN(C2CCN(C(=O)C3CCCC3)CC2)C12CCOCC2 (stereo unspecified),-8.0%
CN1C(=O)C2(CCN(C(=O)C3CCCC3)CC2)c2ccccc21,12.7%
COc1ccc(C(=O)N2CCCCCNC(=O)[C@@H]3CCCC[C@@H]32)cc1F,-6.3%
CC(=O)N1CCN(C[C@@H]2C=C(C)[C@H](Cc3nnc(-c4ccncc4)o3)C[C@H]2C(C)C)CC1,11.2µM*
CSCC(=O)N[C@H]1CCN2C(=O)c3cc(-c4cccc(C)c4C)ccc3NC(=O)[C@H]12,i
Cc1ccc(Cl)cc1N1CCN(C(=O)CCc2nnc3n(C)c(=O)c4ccccc4n23)CC1,-18.6%
COC(=O)[C@@H]1Cc2c([nH]c3ccccc23)[C@H]2C[C@@H](N3CCOCC3)C[C@@H](c3ccc(F)cc3)N21,-13.9%
O=C(c1ccc2c(c1)N(Cc1ccccc1F)C(=O)c1ccccc1S2(=O)=O)N1CCCC1,-12.1%
CCOc1ccc(CCNC(=O)c2cc3c(=O)n(C)c4ccccc4c3s2)cc1OCC,i
COCCN1C(=O)c2cccn2CC1CNC(=O)c1ccc(OC)cc1 (stereo unspecified),25.2%
Cc1noc(CN2C[C@H](NC(=O)CNS(C)(=O)=O)[C@@H](C3CC3)C2)n1,3.0%
Cc1cccc(S(=O)(=O)N2C[C@@H](F)C[C@H]2C(=O)N2CCc3ccccc3C2)c1,13.3%
COc1ccc(-c2cc(C[C@H]3CNCC[C@H]3CC(=O)N3CCC(Cc4ccccc4)CC3)no2)cc1,7.94µM*
CC(C)N1C(=O)C2(CCCC2)C1C(=O)N1CCN(C)CC1 (stereo unspecified),-18.4%
Cc1ccc([S+](=O)([O-])N2CCc3nc(C)nc(-c4ccc(Cl)cc4)c3CC2)cc1,13.0%
CCOC(=O)c1ccc2c(c1)N(Cc1ccccc1)C(=O)c1ccccc1S2,-12.8%
COc1ccc(CC(=O)N2[C@@H]3CC[C@H]2CC(NC(=O)c2ccc(F)cc2)C3)cc1OC (stereo partly specified),i
Cc1ccn2c(Nc3ccccc3C)c(-c3ccccc3)nc2c1,i
COCC(=O)Nc1nc2c(s1)C[C@]1(C)CC[C@@H]3[C@H](OC(=O)[C@H]3C)[C@H]1[C@@H]2C,-3.9%[44.1 µM]
CCc1nc(N2CCOCC2)ncc1C(=O)O,0.2%
SMILES,Pf Dd2 inh
Cc1oc2ccn(Cc3ccccc3F)c(=O)c2c1C(=O)N1CCN(c2ccccc2)CC1,-21.5%
COc1ccc(CCNc2nc(SCc3ccccc3Cl)nc3ccccc23)cc1OC,3.55µM*
Cc1cc(CN2CCC3(C2)C(=O)N(Cc2ccccc2)c2ccccc23)no1 (stereo unspecified),-23.1%
CN(C1CCCCC1)S(=O)(=O)c1ccc2c(c1)c(=O)c(C(=O)NCc1ccc(F)cc1)cn2C,30.4%
Cc1noc(C)c1CCC(=O)N(C)C1CCc2nn(CC3CC3)c(=O)n2CC1 (stereo unspecified),22.5%
COc1ccc(CC(=O)N2CCc3nc(C4CC4)nc(-c4ccc(Cl)cc4)c3C2)cc1,i
O=C(NC1CCCN(c2cc(-c3ccc(F)cc3)[nH]n2)C1)c1ccc(F)cc1F (stereo unspecified),i
CCc1csc(CNC2CCN(C(=O)c3ccccc3)CC2)n1,15.7%
CC(=O)c1cc(CN2CCC(CO)(Cc3ccccc3Cl)CC2)cs1,-10.8%
Nc1nnnn1CC(=O)N1CC[C@@H]2[C@@H](CCC(=O)N2CCc2cnc[nH]2)C1,-11.0%
O=C(C1CC(=O)N(C2CC2)C1)N1CCCN(Cc2ccccn2)CC1 (stereo unspecified),-11.5%
COc1ccc(-c2cc(C(=O)Oc3ccccc3)c3cc(C)ccc3n2)cc1,4.47µM*
COc1ccc(C(=O)N2CCC3(C2)C(=NC2CCCC2)NC(=O)N3c2cccnc2)cc1 (stereo unspecified),8.3%
Cc1nc(CN2Cc3nc(-c4cnn(Cc5ccccc5)c4)ccc3OCC2=O)cs1,10µM*
Cc1c(O)cccc1C(=O)N1CCCN(Cc2ccc(F)cc2)C(C(C)C)C1 (stereo unspecified),3.98µM*
CCc1cn[nH]c1C1CCCN(C(=O)c2ccc(Cn3nnnc3C)cc2)C1 (stereo unspecified),10.3%
Cc1nc(C)c(C(=O)N2CCCC(c3nn(C)c(=O)n3-c3ccccc3)C2)s1 (stereo unspecified),20.2%
CNc1nc2c(s1)C[C@]1(C)CCC([C@H](C)C(=O)N3CCSCC3)[C@H](O)[C@H]1[C@@H]2C (stereo partly specified),i
O=[S+]([O-])(C1CC1)N1C2CCC1CN(Cc1cccnc1)C2,14.0%
COc1ccccc1Nc1ncc2c(n1)CN(C(=O)c1ccnn1C)CCN2,3.4%[44.1 µM]
O=C1CC(c2ccccc2)N(Cc2ccncc2)CCCN(CC2CCCCC2)CCN1 (stereo unspecified),3.16µM*
O=C(NCCc1c[nH]c2ccccc12)c1ccccc1C1CCNC1 (stereo unspecified),-9.4%
CN1CCc2nc3sc(C(=O)c4ccc(F)cc4)c(N)c3cc2C1,-7.1%
COC[C@@H]1CN(S(=O)(=O)c2cccc(C)c2)C[C@H]1C(N)=O,9.5%
Cc1cccc(C(=O)N2CC[C@@H](NC(=O)c3cnccn3)[C@H](O)C2)n1,0.8%
SMILES,Pf Dd2 inh
Cc1cccc(NC(=O)N2CCC(CN3CCC(C)CC3)CC2)c1C,-11.2%
CN(Cc1ccc(C2CCCCO2)s1)CC1CCN(CCc2ccc(F)cc2)CC1 (stereo unspecified),-21.0%
COc1ccc(-c2nc(N3CCOCC3)cc3c2CN(Cc2ccccc2)C3=O)cn1,-10.3%[44.1 µM]
COc1ccc(-c2cnc([C@@H]3COCCN3Cc3ccccc3)[nH]2)cc1,10µM*
CCOc1ccc(NC(=O)CCn2cnc3onc(-c4ccc(F)cc4)c3c2=O)cc1,i
COc1ccc(CN2C=C(C(=O)OCc3noc(-c4ccc(C)cc4)n3)C(C)=NS2(=O)=O)cc1,11.2µM*
CC(=O)N1CC2(CCN(CC3CC3)C2)Cc2ccccc21 (stereo unspecified),-26.1%[44.1 µM]
CC(=O)N1CCN(c2nc3c(s2)CC(C(=O)NCc2ccccc2C)CC3)CC1 (stereo unspecified),i
CCOC(=O)c1cc(-c2ccc(C)cc2)n(CC(=O)Nc2cc(C)ccc2C)c1C,2.6%
Cc1noc(-c2ccc3c(c2)OCO3)c1C(=O)NCc1cccc(Cl)c1,i
Cc1ccc(C(=O)Nc2cccc3cccnc23)cc1Cl,4.1%
Cc1nn2c(c1-c1ccnn1C(C)C)N(C(=O)Cc1ccc(O)cc1)CCC2,-20.0%[44.1 µM]
Cc1ccc(CC(=O)N2CCc3cn(C)c4cccc(c34)C2)cc1,-19.0%
Cn1cc(C2CCN(C(=O)c3sc(Cl)c(Cl)c3Cl)CC2)c2ccccc21,7.94µM*
O=C(OCc1ccccc1)N1CCC(Oc2cnc3c(ccn3-c3cncnc3)c2)CC1,i
Cc1csc(NC(=O)c2cnc3c(c2)N(C(=O)Cc2ccc(C(C)C)cc2)CCC3)n1,7.08µM*
CCCn1c(C)cnc1CC1CCCN(S(=O)(=O)CCC)C1 (stereo unspecified),-11.0%
Cc1nc(C)c(C(=O)N2[C@@H]3CC[C@H]2CC(NC(=O)c2ccc(F)cc2)C3)s1 (stereo partly specified),-22.7%
CC(C)NC(=O)N[C@H]1CCN2C(=O)c3cc(-c4ccc5c(c4)OCO5)ccc3NC(=O)[C@@H]2C1,i

# From PubChem BioAssay
